HTR5A ag = activates human HTR5A in OPRM1-OPRD1 agonist counter-screen; 340,000 compounds, 0.61% hits; HTR5A agonist assay, luminescence, cell-based; P47898; activation, % at 9.3 µM; AID 504692; in the data active means activation mostly above about 9.5%, no sharp cut-off; inactive means mostly below about 7.6%
beta cell repl = induces beta-cell replication in MIN6 cells | MIN6 cells proliferation, ATPlite luminescence, 48 h; cells starved in 0.2% serum; 100% = growth in 10% serum | proliferation, % at 10 µM | 330,000 compounds, 0.29% hits | AID 2380;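 active means compounds whose signal lies at least 3.5 SD above the mean of all wells on their plate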
HTR5A inv ag = HTR5A inverse agonism, opioid heterodimer counter-screen; P47898; HTR5A cell line, luminescence; inhibition, % at 9.3 µM; 340,000 compounds, 0.083% hits; AID 504634; in the data active means inhibition mostly above about 23%, no sharp cut-off; inactive means mostly below about 18%
p-CIP stab down = compounds decreasing mouse p/CIP protein stability; F442A p/CIP-EGFP cells, EGFP fluorescence, 16 h; 290,000 compounds, 0.01% hits; decrease of EGFP signal, % at 10 µM;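 active means EGFP signal decrease of at least 30% at 10 µM or well 3 SD below plate mean, unless failing retest; inactive means the rest, including hits failing retest or dose response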
Target sequence (Q05BA5 1-1403): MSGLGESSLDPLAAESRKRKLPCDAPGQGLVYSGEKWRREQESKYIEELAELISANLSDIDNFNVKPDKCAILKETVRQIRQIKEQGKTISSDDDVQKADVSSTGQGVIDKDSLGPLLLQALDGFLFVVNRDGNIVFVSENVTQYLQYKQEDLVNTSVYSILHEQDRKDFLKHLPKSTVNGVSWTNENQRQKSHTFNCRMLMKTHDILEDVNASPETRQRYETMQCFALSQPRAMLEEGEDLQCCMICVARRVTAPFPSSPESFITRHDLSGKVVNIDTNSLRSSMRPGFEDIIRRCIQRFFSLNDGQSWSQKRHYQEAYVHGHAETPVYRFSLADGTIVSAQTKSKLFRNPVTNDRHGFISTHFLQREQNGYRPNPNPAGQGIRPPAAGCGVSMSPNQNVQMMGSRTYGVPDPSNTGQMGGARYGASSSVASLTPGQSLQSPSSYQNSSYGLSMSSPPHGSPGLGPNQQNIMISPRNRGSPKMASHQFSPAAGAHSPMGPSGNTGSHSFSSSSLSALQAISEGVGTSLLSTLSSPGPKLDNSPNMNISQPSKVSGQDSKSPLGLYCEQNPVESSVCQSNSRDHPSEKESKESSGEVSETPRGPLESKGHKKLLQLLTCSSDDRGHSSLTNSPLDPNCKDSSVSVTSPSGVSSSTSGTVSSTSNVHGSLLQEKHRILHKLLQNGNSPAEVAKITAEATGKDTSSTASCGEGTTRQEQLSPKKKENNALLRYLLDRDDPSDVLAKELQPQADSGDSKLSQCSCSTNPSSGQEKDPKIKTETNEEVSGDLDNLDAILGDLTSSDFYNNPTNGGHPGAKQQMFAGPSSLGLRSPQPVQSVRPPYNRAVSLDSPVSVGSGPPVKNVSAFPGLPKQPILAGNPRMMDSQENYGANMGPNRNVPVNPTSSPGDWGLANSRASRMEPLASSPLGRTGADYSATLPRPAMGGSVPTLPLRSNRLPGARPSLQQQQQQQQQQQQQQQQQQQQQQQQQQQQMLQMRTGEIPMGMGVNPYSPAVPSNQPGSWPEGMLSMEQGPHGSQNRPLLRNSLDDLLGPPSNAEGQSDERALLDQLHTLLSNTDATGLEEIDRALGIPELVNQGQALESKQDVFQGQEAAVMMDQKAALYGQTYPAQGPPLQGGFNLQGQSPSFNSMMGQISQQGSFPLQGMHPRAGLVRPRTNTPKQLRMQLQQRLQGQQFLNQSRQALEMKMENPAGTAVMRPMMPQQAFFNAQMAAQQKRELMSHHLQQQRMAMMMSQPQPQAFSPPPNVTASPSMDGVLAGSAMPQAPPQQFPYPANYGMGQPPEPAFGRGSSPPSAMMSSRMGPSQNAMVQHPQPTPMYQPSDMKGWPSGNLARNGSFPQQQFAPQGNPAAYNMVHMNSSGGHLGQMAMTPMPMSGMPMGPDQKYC
MOR-DOR ag-1 = agonists of human mu-delta opioid receptor heterodimerization | activation, % at 9.3 µM | 340,000 compounds, 0.3% hits | AID 504326 | cells, OPRM1-OPRD1 heterodimerization, luminescence | P35372+P41143
OPRM1-OPRD1 inv = inverse agonist of human OPRM1-OPRD1 heterodimerization; cell-based MOR-DOR heterodimer luminescence, inverse agonism; P35372+P41143; inhibition, % at 9.3 µM; 340,000 compounds, 0.21% hits; in the data active means inhibition above about 22%, passing the limit was not always enough
MOR-DOR ag-2 = opioid heterodimer agonism, HTR5A counter-screen. shares compounds with HTR5A ag. U2OS counter-screen cells, complementation luminescence, 3 h. activation, % at 9.3 µM. 800 compounds, 13% hits
HTR5A ag confirm = HTR5A (human) agonism, confirmation; shares compounds with HTR5A ag; HTR5A agonist cell assay, luminescence; activation, % at 9.3 µM; 800 compounds, 17% hits; in the data active means activation above about 17%
Of the large screens only hits and unclear results are named; the others gave an inactive call (follow-up assays come after a bar, where shown). A selection: hits, their analogues and other compounds. The true share with any hit is near 1.4%. Unless noted, no stated cut-off is given here; in the data, active means activation above about 18%; inactive means the rest.

C[C@]12c3[nH]c4ccc(Cl)cc4c3CCN1C(=O)[C@@H](CC(=O)NCCc1ccccn1)C[C@@H]2C(=O)N1CCCCC1	none (no result: beta cell repl, p-CIP stab down)
COc1ccc(-c2c(-c3ccccc3OC)oc3ccccc23)cn1	none (no result: p-CIP stab down)
COc1ccc(CN(C)C(=O)COC(=O)c2cc([N+](=O)[O-])ccc2N2CCCC2)c(OC)c1OC	none (no result: p-CIP stab down)
O=C(Cc1coc2cc(O)ccc12)NNC(=O)c1ccc(Br)s1	none (no result: p-CIP stab down)
O=CNc1ccc2c(c1)Cc1cccc(NC=O)c1-2	none (no result: beta cell repl, p-CIP stab down)
C[C@@H](NC(=O)c1cc2c([nH]c3ccccc32)c(-c2ccccc2)n1)C(=O)O	none
C=C1C(=O)OC2CC1C(O)CC(C)=CCCC(C)=CC(O)CC2C (stereo unspecified)	HTR5A ag 18 (no result: beta cell repl, p-CIP stab down) | MOR-DOR ag-2 inactive | HTR5A ag confirm inactive
Cc1ccc(-c2nnc3c(C(F)(F)F)nc4ccccc4n23)cc1	none
CCCCCc1ccc(S(=O)(=O)Nc2cc(C)ccn2)cc1	HTR5A ag 17 | MOR-DOR ag-2 inactive | HTR5A ag confirm inactive
O=C(O/N=C1/CCSc2ccccc21)c1ccccc1	HTR5A ag 23 | MOR-DOR ag-2 inactive | HTR5A ag confirm inactive
COCCN=C1N[C@@H](c2cccc(C(F)(F)F)c2)C(C(=O)OC)=C(C)N1Cc1ccccc1	none
O=C(CSc1n[nH]c(-c2ccco2)n1)Nc1ccc(Br)cc1	none
O=C(COC(=O)C12CC3CC(CC(Br)(C3)C1)C2)Nc1c(F)cccc1F	none (no result: p-CIP stab down)
O=C(Cc1cccc(NC(=O)C2CCCN(C(=O)C3CCC3)C2)c1)Nc1cccc(C(=O)N2CCCC2)c1 (stereo unspecified)	none (no result: p-CIP stab down)
Cc1c(N=C/C=C2\N(C)c3ccccc3C2(C)C)c(=O)n(-c2ccccc2)n1C	HTR5A ag 48 | MOR-DOR ag-2 inactive | HTR5A ag confirm 32
COc1ccc(CN2CCc3c([nH]c4ccccc34)C2)cc1Br	none
Cc1ccc(C)c(S(=O)(=O)NCc2ccncc2)c1	HTR5A ag 15 | MOR-DOR ag-2 inactive | HTR5A ag confirm inactive
CCS(=O)(=O)N1Cc2ccccc2CC1C(=O)Nc1ccc(OC)c(OC)c1 (stereo unspecified)	HTR5A ag 15 | MOR-DOR ag-2 inactive | HTR5A ag confirm inactive
CN(C)S(=O)(=O)c1cccc(COC(=O)c2ccc(Cl)cc2O)c1	HTR5A ag 16 | MOR-DOR ag-2 39 | HTR5A ag confirm inactive
CC(C)CCNc1nc(N)c([N+](=O)[O-])c(N2CCCCCC2)n1	none
CC1Cc2ccccc2N1C(=O)COC(=O)c1n[nH]c(=O)c2ccccc12 (stereo unspecified)	HTR5A ag 40 (no result: p-CIP stab down) | MOR-DOR ag-2 inactive | HTR5A ag confirm inactive
Cn1cccc1C(=O)NC(=O)COC(=O)CNS(=O)(=O)c1ccc(Br)cc1	HTR5A ag 17 | MOR-DOR ag-2 inactive | HTR5A ag confirm inactive
CC1Cc2ccccc2N1C(=O)COC(=O)c1ccc(Cl)c(S(=O)(=O)N2CCOCC2)c1 (stereo unspecified)	HTR5A ag 24 (no result: p-CIP stab down) | MOR-DOR ag-2 inactive | HTR5A ag confirm inactive
CC(C)Cn1c(N)c(C(=O)COC(=O)c2cc(S(=O)(=O)N3CCOCC3)ccc2Br)c(=O)n(C)c1=O	none (no result: p-CIP stab down)
Cc1ccc(C)c(N2CCN(C(=S)Nc3ccc4nc(N5CCOCC5)cc(C)c4c3)CC2)c1	none
CCCN(CC(=O)Nc1ccccc1OC)C(=O)CCC(=O)c1ccc(OCC)cc1	none (no result: p-CIP stab down)
CSc1ccccc1NC(=O)CN(Cc1ccccc1)S(C)(=O)=O	none
COc1cccc(N2CCN(C(=O)CCCCCn3c(=S)[nH]c4cc5c(cc4c3=O)OCO5)CC2)c1	HTR5A ag 21 | MOR-DOR ag-2 inactive | HTR5A ag confirm 21
Cc1ccc(CN2CC(C(=O)NCCC3=CCCCC3)CC2=O)cc1 (stereo unspecified)	none (no result: p-CIP stab down)
O=C(Nc1ccn(CCCNCCCN2CCCC2=O)c(=O)n1)OCc1ccccc1	none (no result: beta cell repl, p-CIP stab down)
Cc1ccc(Nc2nc(N)nc(CN3CCN(Cc4ccc5c(c4)OCO5)CC3)n2)cc1Cl	HTR5A ag 18 | MOR-DOR ag-2 inactive | HTR5A ag confirm inactive
CC1Cc2ccccc2N1C(=O)COC(=O)c1c2c(nc3ccccc13)CCCCC2 (stereo unspecified)	HTR5A ag 22 | MOR-DOR ag-2 inactive | HTR5A ag confirm inactive
Cc1ccc2oc(/N=C(\N)NC(=O)C3CC3)nc2c1	none
CCOC(=O)/C=C1/SCC(=O)N1CCOc1cccc(Br)c1	none (no result: beta cell repl, p-CIP stab down)
